Data reported in PubChem BioAssay (NCATS).
Several values for one entry are separate records, joined by “and”; a condition that tells them apart may be missing. Equal entries are not always repeated. Records with an inconclusive call do not appear. Activity calls are given as the source filed them. Unless noted, how the calls were made is not given here.

Assays:
[1] = qHTS profiling for inhibitors of Plasmodium falciparum (HB3) proliferation (AID 743324; active means well fitted curve in the direction sought with a large enough effect; an effect the other way counts as inactive or inconclusive;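 further: 100% = DMSO vehicle wells and 0% = artemisinin-treated control wells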); conditions: Plasmodium falciparum HB3 blood-stage proliferation; at 28.7 µM (top of the series) unless noted
Method in brief: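 SYBR Green fluorescence (485 ex/535 em) of lysed cultures, incubated overnight at room temperature in the dark, quantifies parasite DNA. Infected erythrocytes at 0.3% parasitemia and 2.5% hematocrit were exposed 72 h; values normalized to DMSO and 0.29 uM artemisinin controls.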

[2] = qHTS profiling of the MIPE4 collection as inhibitors of Plasmodium falciparum (3D7) proliferation (AID 743344);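 further: scaled between DMSO vehicle wells and 0.29 µM artemisinin as full inhibition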; conditions: P. falciparum 3D7 in erythrocytes, SYBR Green DNA fluorescence, 72 h; at 28.5 µM (top of the series) unless noted
Method in brief: (§1)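 Parasite DNA was quantified by SYBR Green I fluorescence (ex 485, em 535 nm) after overnight lysis in saponin/Triton buffer at room temperature. Cultures at 0.3% parasitemia and 2.5% hematocrit were first exposed to compound for 72 h at 37 C; signals were normalised to artemisinin (0.29 uM) and vehicle wells.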

[3] = qHTS profiling of the MIPE4 collection as inhibitors of Plasmodium falciparum (DD2) proliferation (AID 743345); conditions: P. falciparum Dd2 in erythrocytes, SYBR Green DNA, 72 h; at 28.5 µM (top of the series) unless noted
Method in brief: as §1

[4] = qHTS profiling of the MIPE4 collection as inhibitors of Plasmodium falciparum (HB3) proliferation (AID 743347);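 further: plate controls were DMSO vehicle wells for no effect and artemisinin wells for full effect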; conditions: P. falciparum HB3 in erythrocytes, SYBR Green DNA, 72 h; at 28.5 µM (top of the series) unless noted
Method in brief: as §1

[5] = High-throughput drug toxicity screening in the BPDCN cell line Gen2.2 (AID 1224824); conditions: Gen2.2 BPDCN cells; at 45.8 µM (top of the series) unless noted;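 further: cells exposed to compounds for 48 h before reading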
Method in brief: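 Gen2.2 cells, 500 per well in phenol red-free RPMI with 10% FBS, exposed to compounds 48 h at 37 C, 5% CO2; viability by CellTiter-Glo luminescence. Percent activity scaled to DMSO (100%) and 9.2 uM bortezomib final (0%).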

[6] = High-throughput drug toxicity screening in the BPDCN cell line Cal-1 (AID 1224825); conditions: Cal-1 BPDCN cell viability, qHTS; at 45.8 µM (top of the series) unless noted
Method in brief: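 Percent activity derived from CellTiter-Glo luminescence, scaling DMSO to 100% and 9.2 uM final bortezomib to 0%. BPDCN Cal-1 cells (500/well, RPMI plus 10% FBS) incubated with compounds 48 hours at 37C before reading.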

[7] = qHTS profiling of the MIPE4 collection as inhibitors of Plasmodium falciparum (DD2) proliferation (Rep 2) (AID 743346); conditions: P. falciparum Dd2 in erythrocytes, SYBR Green DNA, 72 h; at 28.5 µM (top of the series) unless noted
Method in brief: as §1

[8] = qHTS assay for measurement of the activity of small molecule inhibitors on Zika virus induced Caspase-3 activity in human iPSC derived neural progenitor cells (hNPCs) (AID 1224857; active means well fitted curve in the direction sought with a large enough effect; an effect the other way counts as inactive or inconclusive; further: % of control where 0% means no effect; nearly all actives have a fitted effect of over 65% in size)
Method in brief: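 Zika virus (2 FFU/cell) infection of human iPSC-derived NPCs, 6 h, following 1 h compound preincubation. Read-out: Caspase-Glo 3/7 luminescence.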

Row | SMILES | remaining proliferation (% of control), lower = more inhibition [1] | parasite growth, % of DMSO control [2] | parasite growth remaining, % of DMSO control (lower = more inhibition) [3] | growth, % of control [4] | cell viability, % of control (lower = more cytotoxic) [5] | viability (% of control) [6] | parasite growth, % of control (lower = inhibition) [7] | Potency [8]
1 | CCc1cc(Nc2nccc(-c3c(-c4ccc(OC)c(C(=O)Nc5c(F)cccc5F)c4)nc4ccccn34)n2)c(OC)cc1N1CCC(N2CCN(S(C)(=O)=O)CC2)CC1 | -0.677% | 4.93% | 6.42% | 4.27% | 179% | 79.3% |  | 
2 | COCCNCCCn1c(C(=O)CF)c(-c2ccc(C)cc2)c2c(N)ncnc21 | 35% | 39% | 85.3% | 32.4% | 77.9% | 85.7% |  | 
3 | CCn1cc(C(=O)O)c(=O)c2cc(F)c(N3CCNC(C)C3)c(F)c21 (configuration not stated) |  | 49.1% | 68.3% | 91.5% | 176% | 107% |  | 
4 | Cc1cccc(-c2nn(C(=S)Nc3ccccc3)cc2-c2ccnc3ccccc23)n1 | 79.6% | 40.4% | 86.3% | 99.5% |  | 91.8% | 66.8% | inactive
5 | CCOc1cc(C(=O)Nc2ccc(Cl)c(-c3nc4ccccc4[nH]3)c2)cc(OCC)c1OCC | 0.587% | 5.5% | 58.5% | 7.25% | 0.788% | 43.8% | 17% | 
6 | CCC(C)n1ncn(-c2ccc(N3CCN(c4ccc(OC[C@H]5CO[C@](Cn6cncn6)(c6ccc(Cl)cc6Cl)O5)cc4)CC3)cc2)c1=O (some centres not stated) | 2.67% | 5.41% | 8.47% |  |  | 93.9% | 37.4% | inactive
7 | Cc1cc(Nc2nc(N[C@@H](C)c3ncc(F)cn3)ncc2Cl)n[nH]1 | 101% | 6.82% | 8.04% | 10.9% | 151% | 4.1% | 21.5% | 
8 | CCOc1ccn(-c2ccc(F)cc2)c(=O)c1C(=O)Nc1ccc(Oc2ccnc(N)c2Cl)c(F)c1 | 36.7% | 41.2% | 80.4% | 73% | 145% | 23.7% | 36% | 
9 | Cc1ccc(N(CC2=NCCN2)c2cccc(O)c2)cc1 |  | 69.6% | 92.8% | 95.9% | 80.5% | 22.6% | 57% | 
10 | Cc1ccnc(NS(=O)(=O)c2ccc(NC(=O)Nc3ccc(S(=O)(=O)Nc4nccc(C)n4)cc3)cc2)n1 | 3.95% | 15.7% | 70.2% | 9.87% | 75.2% | 24.4% | 26.2% | 
11 | CCC(C)N(C)C(=O)c1cc2ccccc2c(-c2ccccc2Cl)n1 (configuration not stated) | 42% | 39% | 83.4% |  | 95% | 94.3% | 53.7% | 
12 | CC[C@@H](C)[C@H](NC(=O)[C@H](CC1CCCCC1)NC(=O)c1ccno1)C(=O)N1CCC2(CCc3ccccc32)CC1 | -0.621% | 5.26% | 7.23% | 5.03% | 168% | 111% |  | 
13 | Clc1cccc(Cl)c1NC1=NCCN1 |  | 86.2% | 77.5% | 70.5% | 144% | 113% | 56.5% | 
14 | COc1ccc([C@@H]2CC(=O)c3c(O)cc(O[C@@H]4O[C@H](CO[C@@H]5O[C@@H](C)[C@H](O)[C@@H](O)[C@@H]5O)[C@@H](O)[C@H](O)[C@@H]4O)cc3O2)cc1O |  | 83.3% and 61.8% | 90.3% and 85.6% |  | 52.6% and 176% | 54.1% and 116% | 120% and 81.3% | 
